Data: PubChem BioAssay AID1053117 (Broad Institute, 2014)
Entries with a potency or affinity are not part of this list. The source made the active and inactive calls.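 The calls were made as follows: active = compounds lowering cell ATP signal with a fitted half-effect dose at most twice the top valid dose; inconclusive = flat curve with 30 to 70% signal loss, or bad fit; inactive = wrong direction, flat within 30%, or weaker than limit.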

Test: HEK293 cell cytotoxicity, dose response, cytotoxicity control, cherry-picks, set 5 (AID 1053117);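 also: more negative means greater loss of ATP signal and more cytotoxicity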
Conditions: HEK293T viability, CellTiter-Glo ATP luminescence, 72 h; series mostly up to 26 µM

Compound	outcome
C[C@@H]1CN([C@@H](C)CO)C(=O)c2cc(-c3ccncc3)cnc2O[C@@H]1CN(C)C(=O)Cc1cccnc1	inactive
COCC(C)n1c(SCc2nc(N)nc(Nc3ccccc3C)n2)nc2ccccc2c1=O (stereo not drawn)	inactive
COc1cccc(CN2CCN(C(=O)c3ccc(-c4ccccc4)cc3)CC2)c1OC	inactive
C[C@@H]1CN([C@@H](C)CO)C(=O)c2cc(-c3ccccc3)cnc2O[C@H]1CN(C)C(=O)c1cccc(F)c1	inactive
CC(C)NC(=O)N(C)C[C@H]1Oc2ccc(NC(=O)CCN3CCOCC3)cc2C(=O)N([C@H](C)CO)C[C@@H]1C	inactive
C[C@@H]1CN([C@H](C)CO)C(=O)c2cc(-c3ccccc3)cnc2O[C@H]1CN(C)C(=O)c1cccc(F)c1	inactive
COC(=O)C[C@@H]1CC[C@@H]2[C@@H](COc3ccc(NC(=O)Cc4cccs4)cc3C(=O)N2C)O1	inactive
COCC(=O)Nc1ccc2c(c1)C(=O)N(C)[C@H]1CC[C@@H](CC(=O)NCc3ccccc3Cl)O[C@@H]1CO2	inactive
O=S(=O)(c1ccccc1F)N1CC[C@@H]2[C@H](CO)Nc3ccc(-c4cccc(F)c4)cc3[C@@H]21	inactive
Cc1ccc(S(=O)(=O)N2CC[C@@H]3[C@H](CO)Nc4ccc(-c5cccc(C(=O)N(C)C)c5)cc4[C@@H]32)cc1	inactive
COc1ccccc1CNc1nc(NCc2cnc(C)cn2)c2sccc2n1	inactive
COCC(=O)Nc1ccc2c(c1)C(=O)N(C)[C@H]1CC[C@@H](CC(=O)NCc3ccccc3Cl)O[C@H]1CO2	inactive
Cc1ccc([N+](=O)[O-])cc1NC(=O)CN(C(=O)c1ccccc1Cl)C1CCCCC1	inactive
